Measurements from the OligoGym collection.
Also: reference of the scale not given here.

The sequences below were run against SURF1 (assay: pooled miR-30 sensor sort-seq; sequence = guide strand). Settings: shRNA.
In the case of TTGTGGCAGATGCTTCTGCTGC, the sensor-assay potency score (higher = more potent) is reported as -1.64.
Work on TCAGCTTCCACTTCCGACGCTG yielded a sensor-assay potency score (higher = more potent) of 0.863.
TCAGGATTCACTTTCTTCCTGG showed a sensor-assay potency score (higher = more potent) of 0.148.
TTCCTCAGAGTAACTCTGGTTT showed a sensor-assay potency score (higher = more potent) of -0.24.
With TTCAGGATTCACTTTCTTCCTG the sensor-assay potency score (higher = more potent) was -0.13.

The sequences below were run against SYBU in the same assay as above. Settings: shRNA.
TTCTGCATCCACATTGGCGTAG was tested, and the sensor-assay potency score (higher = more potent) was -0.476.
In the case of TTGTAGGAGCCTGAGTTGCTAC, the sensor-assay potency score (higher = more potent) is reported as -1.24.
Sequence TTGATTCCTTCTTATATCGAGA has a sensor-assay potency score (higher = more potent) of -0.708.
With TTAAATGGAAACACTAATCTTT the sensor-assay potency score (higher = more potent) was 0.258.
TCACCAACCATTCCAATCGTGC was tested, and the sensor-assay potency score (higher = more potent) was -1.21.
TTCGATGACCTGTTTGAGCTGT gave a sensor-assay potency score (higher = more potent) of 0.425.
Work on TTCACCAACCATTCCAATCGTG yielded a sensor-assay potency score (higher = more potent) of 0.00982.
With TAAAATCAGCTTCACTACCTGG the sensor-assay potency score (higher = more potent) was -0.495.
TAACAGTTTAAGAACAAACAAG was tested, and the sensor-assay potency score (higher = more potent) was -1.43.
Sequence TCATCGAACAAATCTGTGCTGT has a sensor-assay potency score (higher = more potent) of -0.248.
TTTGATTCCTTCTTATATCGAG gave a sensor-assay potency score (higher = more potent) of 0.632.
In the case of TTGCATGAACTTCTGCATCCAC, the sensor-assay potency score (higher = more potent) is reported as 0.0297.
